Consider 14 compounds from PubChem BioAssay (NCATS).

Inconclusive results are not listed. Active and inactive are the calls of the source. Calls follow the shape of the dose curve; as a rule, active = well fitted curve in the direction sought with a large enough effect; inconclusive = small, poorly fitted or top-dose-only effect, or another doubt; inactive = no such curve, though single readings can be large; an effect the other way counts as inactive or inconclusive.
Potency is read from the fitted curve at half-maximal effect.

One experiment is described as follows: BET inhibitor-based combinations targeting novel dependencies in MECOM-rearranged (r) AML: MV-4-11 cell line (AID 2202233). Also: nearly all actives have a fitted effect of over 45% in size. The conditions noted are these: MV-4-11 AML viability, CellTiter-Glo luminescence, 48 h; series mostly up to 46 µM. In short, it runs like this: (§1)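 First, 500 cells per well were seeded; next, drugs were pinned as 11-point doses; then plates sat 48 hr in the incubator; finally CellTiter-Glo was added and luminescence read, with AUC and Z-AUC computed.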
For orientation: Cellular ATP, detected with luciferase, serves as a proxy for viable cell number.
With `Cc1c(NC(=O)OCC2COCCN2)cn2ncnc(Nc3ccc4c(cnn4Cc4cccc(F)c4)c3)c12` (stereo unspecified), the Potency is 18.6 µM (active).

For `CCn1c(=O)c(-c2ccc(Cl)cc2Cl)cc2cnc(Nc3ccc(N4CCNCC4)c(F)c3)nc21`, the Potency was 0.525 µM (active).

In the case of `O=C(c1ccc(/C=C/c2n[nH]c3ccccc23)cc1)N1CCNCC1`, the Potency is 0.132 µM (active).

`C[C@@H]1COC(Nc2ccc3ncnc(Nc4ccc(OCc5nccs5)c(Cl)c4)c3c2)=N1`: the Potency was 18.6 µM (active).

On to `Cn1cc(-c2cnn3c(N)c(Br)c(C4CCCNC4)nc23)cn1` (stereo unspecified), for which the Potency is 0.468 µM (active).

Turning to `CCCNC(=O)[C@H]1O[C@@H]1C(=O)N[C@H](C(=O)N1CCC[C@H]1C(=O)OC)C(C)CC` (stereo partly specified), the Potency is 8.33 µM (active).

For `CC(/C=C/C(=O)NO)=C\[C@@H](C)C(=O)c1ccc(N(C)C)cc1`, the Potency is 0.417 µM (active).

Regarding `Cc1cnc(Nc2ccc(F)cc2Cl)nc1-c1c[nH]c(C(=O)NC(CO)c2cccc(Cl)c2)c1` (stereo unspecified), the Potency is 0.296 µM (active).

On to `C=CC(=O)Nc1cccc(Nc2nc(Nc3ccc(N4CCN(C(C)=O)CC4)cc3OC)ncc2C(F)(F)F)c1`, for which the Potency is 2.95 µM (active).

A further experiment in a line: BET inhibitor-based combinations targeting novel dependencies in MECOM-rearranged (r) AML: HNT-34 cell line (AID 2202234). Also: nearly all actives have a fitted effect of over 35% in size. The conditions noted are these: HNT-34 AML viability, CellTiter-Glo luminescence, 48 h; series mostly up to 46 µM. Put shortly: as §1
Take `CCn1c(=O)c(-c2ccc(Cl)cc2Cl)cc2cnc(Nc3ccc(N4CCNCC4)c(F)c3)nc21`: the Potency was 0.105 µM (active).

Turning to `O=C(c1ccc(/C=C/c2n[nH]c3ccccc23)cc1)N1CCNCC1`, the Potency was 3.72 µM (active).

For the compound `C[C@@H]1COC(Nc2ccc3ncnc(Nc4ccc(OCc5nccs5)c(Cl)c4)c3c2)=N1`, the Potency was 20.9 µM (active).

`Cn1cc(-c2cnn3c(N)c(Br)c(C4CCCNC4)nc23)cn1` (stereo unspecified): the Potency is 10.5 µM (active).

Take `CCCNC(=O)[C@H]1O[C@@H]1C(=O)N[C@H](C(=O)N1CCC[C@H]1C(=O)OC)C(C)CC` (stereo partly specified): the Potency is 23.5 µM (active).

Take `CC(/C=C/C(=O)NO)=C\[C@@H](C)C(=O)c1ccc(N(C)C)cc1`: the Potency was 0.934 µM (active).

Take `C=CC(=O)Nc1cccc(Nc2nc(Nc3ccc(N4CCN(C(C)=O)CC4)cc3OC)ncc2C(F)(F)F)c1`: the Potency is 4.17 µM (active).

A further experiment is described as follows: BET inhibitor-based combinations targeting novel dependencies in MECOM-rearranged (r) AML: UCSD-AML1 cell line (AID 2202235). Also: nearly all actives have a fitted effect of over 40% in size. The conditions noted are these: UCSD-AML1 AML cells viability, CellTiter-Glo, 48 h; series mostly up to 46 µM. In short, it runs like this:
as §1
As to `Cc1c[nH]c2ncnc(N3CCC(CN)(C(=O)Nc4cccc(OC(=O)N(C)C)c4)CC3)c12`, the Potency entry is “inactive”.

As to `CCn1c(=O)c(-c2ccc(Cl)cc2Cl)cc2cnc(Nc3ccc(N4CCNCC4)c(F)c3)nc21`, the Potency was 0.525 µM (active).

For the compound `[2H]C([2H])(Nc1nc(-c2ccccc2C([2H])(C([2H])([2H])[2H])C([2H])([2H])[2H])ncc1C)c1ccc(-n2ccnn2)cc1`, the Potency result was “inactive”.

Regarding `O=C(c1ccc(/C=C/c2n[nH]c3ccccc23)cc1)N1CCNCC1`, the Potency was 3.32 µM (active).

Take `C[C@@H]1COC(Nc2ccc3ncnc(Nc4ccc(OCc5nccs5)c(Cl)c4)c3c2)=N1`: the Potency is 26.3 µM (active).

Consider `Cn1cc(-c2cnn3c(N)c(Br)c(C4CCCNC4)nc23)cn1` (stereo unspecified), for which the Potency was 5.25 µM (active).

As for `COc1ccc2[nH]c(S(=O)Cc3ncc(C)c(OC)c3C)nc2c1` (stereo unspecified), the Potency result is “inactive”.

For `Cc1cccc(-c2[nH]ncc2-c2ccc(F)c(-c3cnn(CCO)c3)c2)n1`, the Potency entry is “inactive”.

Regarding `CC(C)NC(=O)COc1cccc(-c2nc(Nc3ccc4[nH]ncc4c3)c3ccccc3n2)c1`, the Potency result was “inactive”.

On to `C=CC(=O)Nc1cccc(Nc2nc(Nc3ccc(N4CCN(C(C)=O)CC4)cc3OC)ncc2C(F)(F)F)c1`, for which the Potency was 5.9 µM (active).

A further experiment can be described thus: BET inhibitor-based combinations targeting novel dependencies in MECOM-rearranged (r) AML: AML-191 cell line (AID 2202236; also: nearly all actives have a fitted effect of over 35% in size). The conditions noted are these: AML-191 viability, CellTiter-Glo luminescence, 48 h; series mostly up to 46 µM. In short, it runs like this:
(§2)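 Each compound was tested at eleven concentrations on cells seeded at 500/well. After two days' incubation, ATP-based luminescence reported viability; responses relative to DMSO and blank wells yielded AUC and cell-line-centred Z-AUC.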
On to `Cc1c(NC(=O)OCC2COCCN2)cn2ncnc(Nc3ccc4c(cnn4Cc4cccc(F)c4)c3)c12` (stereo unspecified), for which the Potency was 23.5 µM (active).

With `CC(/C=C/C(=O)NO)=C\[C@@H](C)C(=O)c1ccc(N(C)C)cc1`, the Potency was 1.18 µM (active).

In the case of `COc1ccc2[nH]c(S(=O)Cc3ncc(C)c(OC)c3C)nc2c1` (stereo unspecified), the Potency result was “inactive”.

`C=CC(=O)Nc1cccc(Nc2nc(Nc3ccc(N4CCN(C(C)=O)CC4)cc3OC)ncc2C(F)(F)F)c1`: the Potency was 9.34 µM (active).

A further experiment in a line: BET inhibitor-based combinations targeting novel dependencies in MECOM-rearranged (r) AML: AML-194 cell line (AID 2202237; also: nearly all actives have a fitted effect of over 40% in size). The conditions noted are these: AML-194 (MECOM-r AML) viability, CellTiter-Glo, 48 h; series mostly up to 46 µM. Put shortly:
as §2
With `[2H]C([2H])(Nc1nc(-c2ccccc2C([2H])(C([2H])([2H])[2H])C([2H])([2H])[2H])ncc1C)c1ccc(-n2ccnn2)cc1`, the Potency entry is “inactive”.

Take `CCCNC(=O)[C@H]1O[C@@H]1C(=O)N[C@H](C(=O)N1CCC[C@H]1C(=O)OC)C(C)CC` (stereo partly specified): the Potency was 10.5 µM (active).

For the compound `CC(/C=C/C(=O)NO)=C\[C@@H](C)C(=O)c1ccc(N(C)C)cc1`, the Potency was 1.18 µM (active).

For `Cc1cccc(-c2[nH]ncc2-c2ccc(F)c(-c3cnn(CCO)c3)c2)n1`, the Potency result was “inactive”.

Take `CC(C)NC(=O)COc1cccc(-c2nc(Nc3ccc4[nH]ncc4c3)c3ccccc3n2)c1`: the Potency is 16.6 µM (active).

`C=CC(=O)Nc1cccc(Nc2nc(Nc3ccc(N4CCN(C(C)=O)CC4)cc3OC)ncc2C(F)(F)F)c1`: the Potency was 18.6 µM (active).
